Bioassay records as filed in PubChem.
SNCA expr inh: SNCA gene expression inhibition | HEK-293 SNCA-luciferase knock-in, luminescence, 24 h | Potency, µM (series often up to 57.2 µM), actives largely listed as inhibitors | 140,000 tested, 0.17% active | AID 1671194; further: nearly all actives have a fitted effect of over 45% in size
HEK293 viab: reduces viability of HEK-293 SNCA reporter cells. 150,000 tested, 0.12% active. AID 1671193. Potency, µM (series often up to 57.1 µM), actives largely listed as cytotoxic. HEK-293-SNCA-luc viability, GF-AFC fluorescence, 24 h; further: nearly all actives have a fitted effect of over 30% in size
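HEK-293-SNCA-luc cells (1500/well) plated 24 h, then exposed 24 h to a dilution series; GF-AFC added 30 min at 37C, fluorescence 405/540 nm; normalised to medium-only and DMSO wells, Hill fit.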
KDM5B inh: inhibitors of human KDM5B histone demethylase. Q9UGL1. KDM5B demethylase, FDH-coupled NADH fluorescence (FDH is formaldehyde dehydrogenase). Potency, µM (titrated, usually from 57.7 µM), most hits filed as inhibitors. 220,000 tested, 2.6% active; further: nearly all actives have a fitted effect of over 70% in size
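KDM5BΔAP (200 nM final) in 50 mM HEPES pH 7.5, 0.01% Tween-20 was preincubated 10 min at RT with compound over a concentration range. Substrate mix (H3K4me3 12.5 µM, α-KG 25 µM, Fe²⁺, ascorbate, NAD⁺, FDH) was added, and NADH fluorescence change over 30 min gave dose-response curves.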
IP6K1 inh: inhibitors of human IP6K1. Q92551. IP6K1 kinase, ADP-Glo luminescence, 2 h; active compounds read low. activity change, % (series mostly up to about 58 µM). 140,000 tested, 0.81% active; in the data active means activity change below about -25%
Target sequence (Q92551 whole entry, looked up): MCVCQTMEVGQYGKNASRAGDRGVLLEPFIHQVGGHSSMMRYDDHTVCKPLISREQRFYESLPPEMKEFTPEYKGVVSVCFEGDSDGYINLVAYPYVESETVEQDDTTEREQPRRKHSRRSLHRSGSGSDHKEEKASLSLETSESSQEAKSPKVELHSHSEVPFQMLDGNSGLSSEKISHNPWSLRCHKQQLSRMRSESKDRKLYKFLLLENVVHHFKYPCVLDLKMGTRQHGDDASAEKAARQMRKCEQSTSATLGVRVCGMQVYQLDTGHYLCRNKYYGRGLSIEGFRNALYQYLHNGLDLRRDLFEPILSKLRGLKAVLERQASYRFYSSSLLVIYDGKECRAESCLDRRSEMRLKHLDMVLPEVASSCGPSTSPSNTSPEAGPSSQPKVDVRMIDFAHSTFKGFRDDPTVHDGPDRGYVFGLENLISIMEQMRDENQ
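ADP-Glo luminescence measures ADP made by human IP6K1 during a 2 h RT reaction with ATP/IP6 (mix at 1.3 mM/130 uM); top library doses 57.5 and 19.1 uM final.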
Of the large screens only hits and unclear results are named; the others gave an inactive call. Hits are enriched below; roughly 2.9% of the tested compounds scored in any of these assays. Unless noted, the call rests on the fitted dose curve; in most records, active means well fitted curve in the direction sought with a large enough effect; inconclusive means small, poorly fitted or top-dose-only effect, or another doubt; inactive means no such curve, though single readings can be large; an effect the other way counts as inactive or inconclusive.

COc1cccc(-c2ccnc3nc(CC(C)C)nn23)c1	KDM5B inh 25.1µM
O=C(NC1CCCCCC1)c1cn2cc(-c3cccnc3)sc2n1	none (no result: KDM5B inh)
CCC1Oc2ccc(NC(=O)c3ccccc3OC(C)=O)cc2CN(Cc2ccccc2F)C1=O (centres undefined)	KDM5B inh 25µM
CCOc1cc(C2C(C(=O)OC)=C(C)NC3=C2C(=O)c2ccccc23)c(Br)cc1OC (centres undefined)	KDM5B inh inconclusive
O=C(Nc1cccc(F)c1)C1(CCO)CCN(c2ncccn2)C1 (centres undefined)	KDM5B inh 28µM
Cc1cccc(CNC(=O)c2ccc(-c3nnc4ccc(NC(=O)C5CCC5)cn34)cc2)c1	SNCA expr inh inconclusive, KDM5B inh 28.2µM
CCOc1ccc(C2Cn3nnc(-c4nc(-c5ccccc5OCC)no4)c3CO2)cc1 (centres undefined)	KDM5B inh 25µM
N#Cc1ccc(CN2CCc3nc(C(=O)Nc4cccc(C(F)(F)F)c4)oc3CC2)cc1	KDM5B inh 22µM
CCN(Cc1ccncc1)C(=O)CCC[C@@H]1[C@H]2CCCN3CCC[C@@H](CN1Cc1cccnc1)[C@@H]23	KDM5B inh 28.2µM
COc1ccc(Cl)cc1-c1cc2c(cn1)CN(Cc1cccnc1)CCN2	KDM5B inh 32µM
CCN1C(=O)C(CC(=O)NCc2ccco2)Sc2ncccc21 (centres undefined)	none
CCOc1ccc(C(c2c(C)[nH]n(-c3ccccc3)c2=O)c2c(C)[nH]n(-c3ccccc3)c2=O)cc1OC	HEK293 viab inconclusive, KDM5B inh inconclusive, IP6K1 inh -30.3
CCCNC(=O)CC(c1ccccc1OC)c1c[nH]c2c(CC)cccc12 (centres undefined)	KDM5B inh 32µM
CC(C)CCC(=O)Nc1ccc(C(N)=O)c(Cl)c1	none (no result: SNCA expr inh, HEK293 viab, IP6K1 inh)
COCC1CN(C2CCC2)CC12CCN(C(=O)COc1ccc(F)cc1)CC2 (centres undefined)	KDM5B inh 10µM
CCOc1ccc(NC(=O)C2CCCCC(=O)N2)cc1 (centres undefined)	none
O=C(NCC1CCOCC1)Nc1ccc(F)cc1	none
CN1CCN(c2cc(=O)c3ccnc(-c4cn[nH]c4)c3o2)CC1	KDM5B inh 28µM
Cn1nc(C2CCNC2)c2c(C(=O)N3CCC(F)CC3)cc(C3CC3)nc21 (centres undefined)	KDM5B inh 79.4µM
O=C(NCc1ccc(Cl)cc1)c1ccnc2[nH]ccc12	KDM5B inh 28.2µM
Cc1ccc(C)c(-c2cc3c(=O)n(CCNC(=O)c4ccc(F)cc4Cl)ccn3n2)c1	SNCA expr inh inconclusive, KDM5B inh inconclusive
COc1ccccc1-c1nc(C(=O)N2CCN(c3ncccn3)CC2)n2ccncc12	KDM5B inh inconclusive
O=C(CCNS(=O)(=O)c1ccccc1)NC1CCCCCC1	none (no result: SNCA expr inh, HEK293 viab, IP6K1 inh)
COc1ccc(-c2ccnc3nc(Cc4ccc(F)cc4)nn23)c(F)c1	KDM5B inh 25.1µM
O=C(Nc1ccc2c(c1)OCCO2)C1(CCO)CCN(c2ncccn2)C1 (centres undefined)	KDM5B inh inconclusive
COc1ncccc1Nc1cnc2ccc(N(C)Cc3ccc(F)cc3)nn12	SNCA expr inh inconclusive, KDM5B inh 31.6µM
COCCN1Cc2ccc(NCC(C)C)nc2C(C)(C(=O)Nc2ccccc2)C1 (centres undefined)	KDM5B inh inconclusive
CN(C)C[C@@H]1CN(c2ncccn2)C[C@H]1NC(=O)c1ccc(Cl)cc1	SNCA expr inh inconclusive, KDM5B inh 28.2µM
Cc1noc(C)c1-c1cc2c(cc(C)n2CCN(C)C)c(-c2ccccc2)n1	KDM5B inh 32µM
CN(C)C[C@@H]1CN(c2ncccn2)C[C@H]1NC(=O)c1ccnn1C	SNCA expr inh inconclusive, KDM5B inh 28.2µM
CCOc1ccc(/C=C/C(=O)c2cc3ccc(OC)cc3oc2=O)cc1OC	none (no result: SNCA expr inh, HEK293 viab, IP6K1 inh)
CO[C@H]1COCCN(c2nc3ccccc3o2)C1	none
Cc1cc(-c2cc3c(cn2)CN(CC2CCOCC2)CCN3)ccn1	KDM5B inh 35µM
COc1cc(=O)n2c(c1C(=O)Nc1cc(F)ccc1C)CCCC2	SNCA expr inh inconclusive
CCN(C(=O)CCC(=O)N1CCc2nc3cc(-c4ccc(OC)cc4)[nH]n3c(=O)c2C1)c1ccccc1	SNCA expr inh inconclusive, KDM5B inh 7.08µM
COCCNC(=O)c1cnc2c(c1)N(C(=O)Cc1cn(C)c3ccccc13)CCC2	KDM5B inh inconclusive
Cn1nc(C2CCCC2)cc1NC(=O)c1ccccc1F	none (no result: KDM5B inh)
O=C(CCNc1c(-c2cccc(F)c2)nc2cnccn12)N1CCCC1	HEK293 viab inconclusive, KDM5B inh 28µM
CC(C)c1noc(-c2ccn3c(CNC(=O)Cc4ccc(F)cc4)nnc3c2)n1	none
COc1cc(OC)cc(-c2nc(C3CC(=O)N(c4ccc(C)cc4)C3)no2)c1 (centres undefined)	KDM5B inh 32µM
CN(C)C(=O)c1ccc2ccnn2c1	KDM5B inh 31.6µM
COc1cccc(CNC(=O)c2ccc3nnc(-c4ccc(F)cc4)n3c2)c1	none (no result: KDM5B inh)
O=C(N[C@H]1CCN2C(=O)N(c3cccc4nsnc34)C(=O)[C@@H]2C1)c1ccnc(Cl)c1	KDM5B inh 28.2µM
CCN(CC)C(=O)c1cc2c(s1)CCC(C(=O)N1CCN(c3ccccn3)CC1)C2 (centres undefined)	SNCA expr inh inconclusive, KDM5B inh 28µM
O=C(O)c1ccc2c(c1)n(Cc1ccc(F)cc1)c(=O)c1ccnn12	KDM5B inh 20µM
Cc1c(C#N)c(NC(=O)CSc2nnnn2C2CCCCC2)n(CC2CCCO2)c1C (centres undefined)	none (no result: SNCA expr inh, HEK293 viab, IP6K1 inh)
O=c1c2nc(NCc3cccs3)ccc2ncn1Cc1ccccc1	KDM5B inh 40µM
Cc1noc(C)c1-c1cc2cc(CO)oc2c(-c2ccc([S+](C)(=O)[O-])cc2)n1	KDM5B inh 35µM
Cc1c(-c2ccccc2F)[nH]c2ccc(CNC(=O)C3CCCN(C(N)=O)C3)cc12 (centres undefined)	KDM5B inh 28.2µM
CCN(CC)c1cc(CCC(=O)NCc2ccccc2C)ccn1	KDM5B inh inconclusive
C#CCNC(=O)c1nn(C)c2nc(-c3ccccc3OC)ccc12	none (no result: KDM5B inh)
Cc1nnn2c(C(=O)Nc3ccc(Cl)nc3)cccc12	KDM5B inh inconclusive
O=C(CCc1nnn2c1CN(C(=O)NCCc1ccccc1)CC2)N1CCCC1	none
CN(CCO)Cc1cc(=O)oc2cc3c(cc12)CCC3	none (no result: SNCA expr inh, HEK293 viab, IP6K1 inh)
COc1ccc(CN2CCNc3cnc(Nc4ccccc4)cc3C2)cc1	KDM5B inh 35µM
CNC(=O)c1cccnc1N1CCOC(c2ccc3cc(OC)ccc3c2)C1 (centres undefined)	none
O=C(O)CCc1ccnc(N2CCCC2)c1	KDM5B inh inconclusive
Cc1[nH]c2ccccc2c1C	none (no result: SNCA expr inh, HEK293 viab, IP6K1 inh)
O=C(C1CCCN(C2CCN(c3ncccn3)CC2)C1)N1CCOCC1 (centres undefined)	KDM5B inh 20µM
